Here are results for 41 compounds from PubChem BioAssay AID624256 (NMMLSC, 2012).

Molecules are shown by their SMILES. In all, about 360,000 compounds went through this assay and about 3,700 (1%) were called active. Roughly 2% stayed inconclusive and do not appear here.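 The calls were made as follows: active = normalized GFP-positive differentiation at or above the plate's own cutoff, the solvent-only control mean plus 3 SD; inconclusive = no clear call, values can overlap the other calls; inactive = the rest.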 What follows is part of a selection rich in actives, with near analogues and random picks from the rest.

This assay is described as follows: induction of myeloid progenitor differentiation, primary screen, cell-based, flow cytometry, MLPCN library (AID 624256).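 As to GFP+ MAC1+ double positive: cells exposed to compound for four days before flow analysis.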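 As to normalized GFP-positive differentiation: cells exposed to compound for four days before flow analysis; 0% = DMSO wells and 100% = fulvestrant positive control at 5 µM.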 As to conditions: ER-HoxA9 myeloid progenitors, lysozyme-GFP differentiation, at 10 µM; GFP+ MAC1+ double positive: measured here: differentiation confirmed by MAC1 staining, stronger effect = higher value; normalized GFP-positive differentiation: stronger effect = higher value.
On to `COc1cc(OC)cc(-c2nc3ccccc3c(=O)n2NC(=O)c2cccnc2Cl)c1`, for which the GFP+ MAC1+ double positive is 0.9% and the result was inactive.

Regarding `CC(NC(=O)COC(=O)CCC(=O)c1ccc(Cl)cc1)c1ccccc1` (configuration not stated), the GFP+ MAC1+ double positive came to 0.8% and the call was inactive.

Turning to `Cc1ccc(CSCC2Nc3ccc(C(=O)N4CCN(c5ccc(F)cc5)CC4)cc3NC2=O)cc1` (configuration not stated), the GFP+ MAC1+ double positive is 1.7% and the compound was called inactive.

With `CCS(=O)(=O)c1ccc(-c2cccc(NC(=O)c3ccc(Br)o3)c2)nn1`, the GFP+ MAC1+ double positive stood at 1.2% and the normalized GFP-positive differentiation is 11.8% (active).

As for `CCN(CC)c1ccc([N+](=O)[O-])cc1C(=O)O`, the GFP+ MAC1+ double positive is 0.9% and the call was inactive.

Turning to `CCc1nc2c(OCCOc3ccc(F)cc3)cccn2c1N(C)C(=O)c1ccccc1F`, the GFP+ MAC1+ double positive was determined as 0.6% and the compound was classed as inactive.

With `O=S1(=O)CC(N2CCN(CCO)CC2)CN1Cc1cn(Cc2cccc(Cl)c2)nn1` (configuration not stated), the GFP+ MAC1+ double positive was 1.8% and the call was inactive.

In the case of `Cc1cc(Br)cn2c(Cc3cccc(F)c3)c(-c3cccc(Br)c3)nc12`, the GFP+ MAC1+ double positive amounted to 0.6% and the compound was called inactive.

In the case of `CCOC(=O)[C@]12CCCC=C1N(Cc1cccc3ccccc13)C(=O)[C@H](CC(=O)NCC13CC4CC(CC(C4)C1)C3)C2`, the GFP+ MAC1+ double positive stood at 2.1% and the call was inactive.

Consider `COc1ccc(S(=O)(=O)N2CCOCC2)cc1C(=O)Nc1nc2ccccc2s1`, for which the GFP+ MAC1+ double positive was 27.7% and the normalized GFP-positive differentiation was 33.1% (active).

Regarding `Nc1nc(Nc2ccccc2F)nc(NC2CCCCC2)c1[N+](=O)[O-]`, the GFP+ MAC1+ double positive turned out to be 5.3% and the normalized GFP-positive differentiation was 25.3% (active).

Consider `CCOC(=O)C1CCCN(C(=O)c2cccc3ccccc23)CC1` (configuration not stated), for which the GFP+ MAC1+ double positive was found to be 1.7% and the result was inactive.

As to `CN1OC[C@@H]2CN(C(=O)C(C)(C)C)[C@H](c3ccc(-n4ccnc4)cc3)C[C@@H]21`, the GFP+ MAC1+ double positive is 0.2% and the outcome was inactive.

As for `CN(C)CCNC(=O)/C(=C/c1cccc([N+](=O)[O-])c1)NC(=O)c1ccccc1`, the GFP+ MAC1+ double positive is 0.5% and the outcome was inactive.

Consider `COc1cc(OC)cc(C2=Cc3ccccc3C(CC(=O)c3ccco3)N2c2ccc(-c3cnc(OC)nc3)cc2)c1` (configuration not stated), for which the GFP+ MAC1+ double positive was found to be 1% and the compound was called inactive.

In the case of `Cc1nn(C)cc1N1C(=O)c2cccc3c(N)ccc(c23)C1=O`, the GFP+ MAC1+ double positive is 4.9% and the normalized GFP-positive differentiation was 289% (active).

As for `O=C(Nc1ccc(Cl)cc1)c1csc([C@H]2C[C@H](O)[C@@H](CO)O2)n1`, the GFP+ MAC1+ double positive is 0.4% and the compound was called inactive.

On to `Cc1ccc(CNC(=O)CN2CCN(Cc3ccc(Cl)cc3)C2=O)cc1`, for which the GFP+ MAC1+ double positive worked out at 1% and the call was inactive.

Regarding `CCc1nc2c(OCCOc3ccccc3)cccn2c1N(C)C(=O)c1cccs1`, the GFP+ MAC1+ double positive amounted to 0.5% and the call was inactive.

`CNc1nc2c(C)cccn2c(=O)c1C=Nc1ccc(OC)cc1`: the GFP+ MAC1+ double positive was 0.6% and the call was inactive.

On to `CC(C)(C)CC(=O)Nc1nc(C(N)Cc2ccc(C(F)(F)F)cc2)cs1` (configuration not stated), for which the GFP+ MAC1+ double positive came out at 0.2% and the result was inactive.

Turning to `CC(C)n1c(CN2CCN(Cc3ccccc3)CC2)nc2ccccc21`, the GFP+ MAC1+ double positive was found to be 0.1% and the compound was called inactive.

For the compound `O=C(Nc1cccc(-n2cnnn2)c1)c1cccnc1`, the GFP+ MAC1+ double positive is 2% and the result was inactive.

For the compound `Cc1ccc(Cn2cc(CN3CC(N4CCN(C)CC4)CS3(=O)=O)nn2)cc1` (configuration not stated), the GFP+ MAC1+ double positive was found to be 1% and the compound was called inactive.

In the case of `COc1ccc(C(C(=O)NCc2ccccc2)n2c(=O)c(-c3ccccc3)nc3ccccc32)cc1` (configuration not stated), the GFP+ MAC1+ double positive is 5.2% and the result was inactive.

Regarding `CCOc1nc(-c2ccc(OC)cc2)ccc1-c1noc(-c2cc(OC)c(OC)c(OC)c2)n1`, the GFP+ MAC1+ double positive came out at 26.5% and the normalized GFP-positive differentiation was 69% (active).

For the compound `Cc1noc(C)c1COC(=O)c1cc2ccccc2cc1O`, the GFP+ MAC1+ double positive came out at 1.2% and the call was inactive.

As for `COc1ccccc1C(=O)OCC(=O)Nc1cccc(S(=O)(=O)NC2=NCCCCC2)c1`, the GFP+ MAC1+ double positive worked out at 1.4% and the result was inactive.

Take `CCOC(=O)C1=CC[C@@H](c2ccccc2)N(S(=O)(=O)c2ccc(C)cc2)[C@H]1c1ccc(CC)cc1`: the GFP+ MAC1+ double positive was 0.9% and the compound was classed as inactive.

Take `COC(=O)c1sc(N2CCN(Cc3ccccc3)CC2)nc1N`: the GFP+ MAC1+ double positive came out at 0.5% and the call was inactive.

In the case of `CCc1nc2ccc(C(=O)NC3CCN(Cc4ccccc4)CC3)cn2c1N(C)CCN1CCOCC1`, the GFP+ MAC1+ double positive amounted to 1.3% and the result was inactive.

Take `O=C(COC(=O)c1ccc(O)cc1O)NC(=O)c1ccccc1`: the GFP+ MAC1+ double positive was 0% and the outcome was inactive.

Regarding `CCCCNC(=O)OC1CC2CC1[C@H]1CCCCN1C2=O` (some centres not stated), the GFP+ MAC1+ double positive was determined as 0.8% and the compound was called inactive.

On to `COc1ccc(C2(O)C(=O)Nc3ccccc32)cc1` (configuration not stated), for which the GFP+ MAC1+ double positive worked out at 0.4% and the result was inactive.

Regarding `Cc1cccc(C)c1NC(=O)C(c1cccc(F)c1)N1CCN(C)CC1` (configuration not stated), the GFP+ MAC1+ double positive was 2.3% and the compound was classed as inactive.

For the compound `CCCCCCN1CCN(C2CN(Cc3cn(CCCCCC)nn3)S(=O)(=O)C2)CC1` (configuration not stated), the GFP+ MAC1+ double positive worked out at 0.5% and the call was inactive.

`Cc1ccc(S(=O)(=O)NCCNC(C)c2ccc(Br)cc2)cc1` (configuration not stated): the GFP+ MAC1+ double positive worked out at 1% and the compound was called inactive.

Take `CC1(C(=O)NS(=O)(=O)c2ccccc2)CCN1C(=O)c1ccccc1` (configuration not stated): the GFP+ MAC1+ double positive turned out to be 0.9% and the outcome was inactive.

On to `Cc1cccc(N2CCN(C(=O)c3cccc(S(=O)(=O)N4CCc5ccccc5C4)c3)CC2C)c1` (configuration not stated), for which the GFP+ MAC1+ double positive is 7.3% and the normalized GFP-positive differentiation was 31.5% (active).

With `CC(C)OC(=O)c1ccc(NCc2cc(O)ccc2O)cc1Cl`, the GFP+ MAC1+ double positive came out at 7.3% and the normalized GFP-positive differentiation was 354% (active).

As for `CCC(=O)c1ccc(OCC(=O)OCC(=O)N2CCc3ccccc3C2)cc1`, the GFP+ MAC1+ double positive amounted to 0.4% and the normalized GFP-positive differentiation is 6.6% (active).
